According to PubChem BioAssay AID1159580 (chemical genetic matrix, 2015):
Several values for one entry are separate records, joined by “and”; a condition that tells them apart may be missing. Equal entries are not always repeated. The whole screen tested about 5,500 compounds, of which about 2,000 (36%) were called active. Inconclusive results (about 18%) are left out. No stated cut-off is given here; in the data, active means normalized growth mostly below about 0.91 (no sharp cut-off); inconclusive means no clear call, values can overlap the other calls; inactive means mostly above about 0.92. The list shows a part of the results.

Test: chemical genetic growth profiling, strain panel (AID 1159580);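 further: tested at 20 µM; growth read once vehicle control cultures reached saturation at 30 °C; 1 = growth at the plate median or of vehicle wells; lower values mean less growth of the strain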
Conditions: growth OD
[1] = S. cerevisiae deletion strains, locus YAL013W, strain DEP1, active compounds read low
[2] = S. cerevisiae deletion strains, locus YBR021W, strain FUR4, active compounds read low
[3] = S. cerevisiae deletion strains, locus YBR229C, strain ROT2, active compounds read low
[4] = S. cerevisiae deletion strains, locus YCL029C, strain bik1, active compounds read low
[5] = S. cerevisiae deletion strains, locus YDL035C, strain GPR1, active compounds read low
[6] = S. cerevisiae deletion strains, locus YDL074C, strain BRE1, active compounds read low
[7] = S. cerevisiae deletion strains, locus YDL101C, strain DUN1, active compounds read low
[8] = S. cerevisiae deletion strains, locus YDL134C, strain PPH21, active compounds read low
[9] = S. cerevisiae deletion strains, locus YDL185W, strain tfp1, active compounds read low
[10] = S. cerevisiae deletion strains, locus YDL192W, strain arf1, active compounds read low
[11] = S. cerevisiae deletion strains, locus YDR101C, strain arx1, active compounds read low
[12] = S. cerevisiae deletion strains, locus YDR150W, strain NUM1, active compounds read low
[13] = S. cerevisiae deletion strains, locus YDR162C, strain NBP2, active compounds read low
[14] = S. cerevisiae deletion strains, locus YDR318W, strain mcm21, active compounds read low
[15] = S. cerevisiae deletion strains, locus YDR388W, active compounds read low
[16] = S. cerevisiae deletion strains, locus YDR502C, strain sam2, active compounds read low
[17] = S. cerevisiae deletion strains, locus YEL061C, strain CIN8, active compounds read low
[18] = S. cerevisiae deletion strains, locus YER110C, active compounds read low
[19] = S. cerevisiae deletion strains, locus YER155C, strain BEM2, active compounds read low
[20] = S. cerevisiae deletion strains, locus YER167W, strain BCK2, active compounds read low
[21] = S. cerevisiae deletion strains, locus YGL078C, strain dbp3, active compounds read low
[22] = S. cerevisiae deletion strains, locus YGL086W, strain mad1, active compounds read low
[23] = S. cerevisiae deletion strains, locus YGL248W, strain PDE1, active compounds read low
[24] = S. cerevisiae deletion strains, locus YGR078C, strain PAC10, active compounds read low
[25] = S. cerevisiae deletion strains, locus YGR135W, strain pre9, active compounds read low
[26] = S. cerevisiae deletion strains, locus YGR229C, strain SMI1, active compounds read low
[27] = S. cerevisiae deletion strains, locus YGR252W, strain gcn5, active compounds read low
[28] = S. cerevisiae deletion strains, locus YHR030C, strain SLT2, active compounds read low
[29] = S. cerevisiae deletion strains, locus YHR079C, strain IRE1 (second series), active compounds read low
[30] = S. cerevisiae deletion strains, locus YHR079C, strain IRE1, active compounds read low
[31] = S. cerevisiae deletion strains, locus YHR094C, strain hxt1, active compounds read low
[32] = S. cerevisiae deletion strains, locus YHR129C, strain ARP1, active compounds read low
[33] = S. cerevisiae deletion strains, locus YHR200W, strain rpn10, active compounds read low
[34] = S. cerevisiae deletion strains, locus YIL066C, strain RNR3, active compounds read low
[35] = S. cerevisiae deletion strains, locus YIL073C, strain SPO22, active compounds read low
[36] = S. cerevisiae deletion strains, locus YIL125W, strain kgd1, active compounds read low
[37] = S. cerevisiae deletion strains, locus YIR030C, strain dcg1, active compounds read low
[38] = S. cerevisiae deletion strains, locus YJL095W, strain BCK1, active compounds read low
[39] = S. cerevisiae deletion strains, locus YJL134W, strain LCB3, active compounds read low
[40] = S. cerevisiae deletion strains, locus YJL168C, strain set2, active compounds read low
[41] = S. cerevisiae deletion strains, locus YJL187C, strain SWE1 (second series), active compounds read low
[42] = S. cerevisiae deletion strains, locus YJR043C, strain POL32, active compounds read low
[43] = S. cerevisiae deletion strains, locus YJR066W, strain TOR1, active compounds read low
[44] = S. cerevisiae deletion strains, locus YJR075W, strain HOC1, active compounds read low
[45] = S. cerevisiae deletion strains, locus YKL009W, strain mrt4, active compounds read low
[46] = S. cerevisiae deletion strains, locus YKL068W, active compounds read low
[47] = S. cerevisiae deletion strains, locus YKL085W, strain MDH1 (second series), active compounds read low
[48] = S. cerevisiae deletion strains, locus YKL085W, strain MDH1, active compounds read low
[49] = S. cerevisiae deletion strains, locus YKL190W, strain CNB1, active compounds read low
[50] = S. cerevisiae deletion strains, locus YKR001C, strain vps1, active compounds read low
[51] = S. cerevisiae deletion strains, locus YLR039C, strain RIC1, active compounds read low
[52] = S. cerevisiae deletion strains, locus YLR058C, strain SHM2, active compounds read low
[53] = S. cerevisiae deletion strains, locus YLR102C, strain apc9, active compounds read low
[54] = S. cerevisiae deletion strains, locus YLR113W, strain HOG1, active compounds read low
[55] = S. cerevisiae deletion strains, locus YLR262C, strain YPT6, active compounds read low
[56] = S. cerevisiae deletion strains, locus YLR268W, strain sec22, active compounds read low
[57] = S. cerevisiae deletion strains, locus YLR330W, strain CHS5, active compounds read low
[58] = S. cerevisiae deletion strains, locus YLR342W, strain FKS1 (second series), active compounds read low
[59] = S. cerevisiae deletion strains, locus YLR371W, strain rom2, active compounds read low
[60] = S. cerevisiae deletion strains, locus YLR418C, strain cdc73, active compounds read low
[61] = S. cerevisiae deletion strains, locus YML016C, strain PPZ1, active compounds read low
[62] = S. cerevisiae deletion strains, locus YML032C, strain rad52, active compounds read low
[63] = S. cerevisiae deletion strains, locus YML124C, strain tub3, active compounds read low
[64] = S. cerevisiae deletion strains, locus YMR078C, strain ctf18, active compounds read low
[65] = S. cerevisiae deletion strains, locus YMR223W, strain ubp8, active compounds read low
[66] = S. cerevisiae deletion strains, locus YMR263W, strain SAP30, active compounds read low
[67] = S. cerevisiae deletion strains, locus YMR307W, strain GAS1, active compounds read low
[68] = S. cerevisiae deletion strains, locus YNL067W, strain RPL9B, active compounds read low
[69] = S. cerevisiae deletion strains, locus YNL128W, strain TEP1, active compounds read low
[70] = S. cerevisiae deletion strains, locus YNL153C, strain GIM3, active compounds read low
[71] = S. cerevisiae deletion strains, locus YNL183C, strain NPR1, active compounds read low
[72] = S. cerevisiae deletion strains, locus YNL233W, strain BNI4, active compounds read low
[73] = S. cerevisiae deletion strains, locus YNL250W, strain rad50, active compounds read low
[74] = S. cerevisiae deletion strains, locus YNL271C, strain bni1, active compounds read low
[75] = S. cerevisiae deletion strains, locus YNL298W, strain CLA4, active compounds read low
[76] = S. cerevisiae deletion strains, locus YNL307C, strain MCK1, active compounds read low
[77] = S. cerevisiae deletion strains, locus YNL322C, strain KRE1, active compounds read low
[78] = S. cerevisiae deletion strains, locus YNR052C, strain pop2, active compounds read low
[79] = S. cerevisiae deletion strains, locus YOL006C, strain TOP1, active compounds read low
[80] = S. cerevisiae deletion strains, locus YOL012C, strain htz1
[81] = S. cerevisiae deletion strains, locus YOL147C, strain pex11, active compounds read low
[82] = S. cerevisiae deletion strains, locus YOR061W, strain CKA2, active compounds read low
[83] = S. cerevisiae deletion strains, locus YOR069W, strain VPS5, active compounds read low
[84] = S. cerevisiae deletion strains, locus YOR136W, strain idh2, active compounds read low
[85] = S. cerevisiae deletion strains, locus YOR144C, strain elg1, active compounds read low
[86] = S. cerevisiae deletion strains, locus YOR184W, strain ser1, active compounds read low
[87] = S. cerevisiae deletion strains, locus YOR231W, strain MKK1, active compounds read low
[88] = S. cerevisiae deletion strains, locus YOR316C, strain cot1, active compounds read low
[89] = S. cerevisiae deletion strains, locus YPL055C, strain LGE1, active compounds read low
[90] = S. cerevisiae deletion strains, locus YPL241C, strain CIN2, active compounds read low
[91] = S. cerevisiae deletion strains, locus YPL256C, strain CLN2, active compounds read low
[92] = S. cerevisiae deletion strains, locus YPR119W, strain clb2, active compounds read low
[93] = S. cerevisiae deletion strains, locus YPR141C, strain kar3, active compounds read low
[94] = S. cerevisiae deletion strains, locus YPR163C, strain tif3, active compounds read low
[95] = S. cerevisiae deletion strains, locus YPR167C, strain met16, active compounds read low
[96] = S. cerevisiae deletion strains, strain wtn01, active compounds read low
[97] = S. cerevisiae strains, strain wild type, active compounds read low

Measured: normalized growth

Cc1c(NC(C)C)c(=O)n(-c2ccccc2)n1C
inactive: [1] 1 | [2] 0.994 | [3] 0.989 | [4] 0.983 | [5] 1.02 | [6] 0.987 | [7] 0.985 | [8] 0.996 | [9] 0.984 | [10] 0.995 | [11] 0.984 | [12] 1 | [13] 1.01 | [14] 0.98 | [15] 0.974 | [16] 1 | [17] 1 | [18] 0.984 | [19] 0.99 | [20] 1 | [21] 0.995 | [22] 1 | [23] 1 | [24] 0.987 | [25] 0.983 | [26] 0.998 | [27] 1.09 | [28] 0.998 and 1.03 | [29] 0.98 | [30] 1.03 | [31] 0.98 | [32] 0.991 | [33] 0.981 | [34] 0.998 | [35] 1 | [36] 0.99 | [37] 0.986 | [38] 0.99 and 1.03 | [39] 0.998 | [40] 0.98 | [41] 0.984 | [42] 1 | [43] 0.962 | [44] 0.994 | [45] 0.999 | [46] 0.989 | [47] 1 | [48] 1 | [49] 1 | [50] 0.992 | [51] 1.05 | [52] 0.988 | [53] 0.98 | [54] 1.05 | [55] 1.01 | [56] 0.925 | [57] 1.01 | [58] 1.04 | [59] 0.974 | [60] 0.957 | [61] 0.988 | [62] 0.964 | [63] 0.985 | [64] 0.989 | [65] 1.01 | [66] 1 | [67] 0.978 | [68] 0.986 | [69] 1 | [70] 0.986 | [71] 0.974 | [72] 0.986 | [73] 0.977 | [74] 0.986 | [75] 0.971 | [76] 0.982 | [77] 0.993 | [78] 0.991 | [79] 0.927 | [80] 1.17 | [81] 0.991 | [82] 0.997 | [83] 0.988 | [84] 0.971 | [85] 0.97 | [86] 0.985 | [87] 1.04 | [88] 0.982 | [89] 1.01 | [90] 1 | [91] 1.09 | [92] 0.982 | [93] 0.975 | [94] 0.982 | [95] 0.971 | [96] 0.971 | [97] 0.995

CC(C)N=C(N)N=C(N)Nc1ccc(Cl)cc1
inactive: [1] 1.02 | [2] 1.02 | [3] 1.01 | [4] 1.02 | [5] 1.01 | [6] 1.02 | [7] 1.01 | [8] 1.01 | [9] 1.01 | [10] 1.01 | [11] 1.01 | [12] 1.02 | [13] 1.01 | [14] 1.02 | [15] 1.02 | [16] 1.01 | [17] 1 | [18] 1.02 | [19] 1.01 | [20] 1.02 | [21] 1.01 | [22] 1.01 | [23] 1.02 | [24] 1.01 | [25] 1 | [26] 1.01 | [27] 0.986 | [28] 1.01 and 1.03 | [29] 1.02 | [30] 1 | [31] 1.01 | [32] 1 | [33] 1.02 | [34] 1.01 | [35] 1.07 | [36] 1.01 | [37] 1.02 | [38] 1.02 and 0.993 | [39] 1.01 | [40] 1.02 | [41] 1.01 | [42] 1.02 | [43] 0.987 | [44] 1.02 | [45] 1.01 | [46] 1.01 | [47] 1.02 | [48] 1.02 | [49] 1.01 | [50] 1.02 | [51] 1.05 | [52] 1.02 | [53] 1.02 | [54] 0.951 | [55] 1.04 | [56] 1.03 | [57] 1.01 | [58] 1.02 | [59] 1.03 | [60] 1.02 | [61] 1.01 | [62] 1.02 | [63] 1.01 | [64] 1.02 | [65] 1.01 | [66] 1.01 | [67] 1.04 | [68] 1.01 | [69] 1.01 | [70] 1.01 | [71] 0.968 | [72] 1.01 | [73] 1.01 | [74] 1.01 | [75] 1.01 | [76] 1.02 | [77] 1.01 | [78] 1.01 | [79] 1.02 | [80] 1.92 | [81] 1.01 | [82] 1.01 | [83] 1.01 | [84] 1.02 | [85] 1.02 | [86] 1.01 | [87] 1.01 | [88] 1.02 | [89] 1.03 | [90] 1.01 | [91] 1.04 | [92] 1.01 | [93] 1.02 | [94] 1.02 | [95] 1.02 | [96] 1.01 | [97] 1.01
